Compound activity deposited in PubChem BioAssay by National Center for Advancing Translational Sciences (NCATS).
Hits are enriched below; roughly 9.9% of the tested compounds scored in any of these assays.
KB-V1 MDR tox: KB-V1 MDR subline cytotoxicity | 3.4% of 400,000 active | KB-V1 MDR cells viability, CellTiter-Glo, 72 h | Potency, µM (top dose mostly 46.1 µM), usual class: cytotoxic | AID 1347076; further: potency means the concentration at half of the fitted maximal effect; on the % scale 0 is the no-effect control and ±100 the full control effect; nearly all actives have a fitted effect of over 60% in size
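Readout: CellTiter-Glo luminescence, 10 min after addition. Cells: KB-V1 MDR subline, 72 h at 37 degrees C with compound. Analysis: corrected, normalized data fitted to concentration-effect curves.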
KB-3-1 tox: KB-3-1 parental cell cytotoxicity. KB-3-1 viability, CellTiter-Glo ATP luminescence, 72 h. Potency, µM (highest dose often 46.1 µM), hits mostly cytotoxic. 1.4% of 400,000 active; further: potency means the concentration at half of the fitted maximal effect; on the % scale 0 is the no-effect control and ±100 the full control effect; nearly all actives have a fitted effect of over 60% in size
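Using CellTiter-Glo luminescence, growth of non-resistant KB-3-1 adenocarcinoma cells is assessed 72 h after pin-tool compound addition at 37 °C. Normalized responses across the concentration series yield fitted curves.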
SW480 rerep: induces DNA re-replication in SW480 colon adenocarcinoma cells; Potency, µM (titrated, usually from 46.1 µM), inactives show at the highest dose re-replication activation, actives largely listed as activators; 1.8% of 340,000 active; SW480 DNA re-replication, Hoechst DNA content imaging, 48 h; AID 624297; further: potency means the concentration at half of the fitted maximal effect; % of control where 0% means no effect; nearly all actives have a fitted effect of over 55% in size
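DNA re-replication was detected as more nuclei of elevated Hoechst intensity after 48 hr exposure to compound (23 nL pinned per well of 250 cells).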
MCF10A rereplic: DNA re-replication induction in MCF 10a cells. MCF 10A DNA re-replication, Hoechst nuclear intensity, 48 h. Potency, µM (top dose mostly 46.1 µM), for inactives: at the highest dose activity, positive = re-replication, usual class: activators. 2.9% of 350,000 active. AID 624296; further: potency means the concentration at half of the fitted maximal effect; % of control where 0% means no effect; nearly all actives have a fitted effect of over 50% in size
IL-1B inflam inh: blocks inflammasome-driven IL-1 beta release | activity change, % at 57.5 µM | 4.7% of 360,000 active | THP-1 LPS/ATP IL-1B secretion, AlphaLISA, 16 h; stronger effect = lower value; in the data active means activity change below about -50%; inconclusive means mostly about -30% to -49%; further: on the % scale 0 is the no-effect control and ±100 the full control effect
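Secreted IL-1B measured by AlphaLISA bead assay after 16 h compound exposure of THP-1 cells; compounds (final up to 57.5 uM) added 1 h before LPS (250 ng/mL) and ATP (1.25 mM) stimulation; lower signal means less secretion.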
* marks the source's active call; other numbers are inactive results; i = inactive; ? = inconclusive; nt = not tested or not shown; ! = a repeat was not active; [ ] = remark or other dose. Unless noted, the call rests on the fitted dose curve; in most records, active means well fitted curve in the direction sought with a large enough effect; inconclusive means small, poorly fitted or top-dose-only effect, or another doubt; inactive means no such curve, though single readings can be large; an effect the other way counts as inactive or inconclusive.

SMILES	KB-V1 MDR tox	KB-3-1 tox	SW480 rerep	MCF10A rereplic	IL-1B inflam inh
CC(C)CN(C(=O)COC(=O)c1ccc([N+](=O)[O-])s1)c1c(N)n(Cc2ccccc2)c(=O)[nH]c1=O	i	21µM*	?	1%	9
CCc1nnc(SCC(=O)Nc2ccccc2)n1CC1CCCO1 (stereo not given)	i	i	-5%	-1%	-5
COc1ccc(/C=C/c2nnc(NC(=O)CSc3ccc(C)cc3)s2)cc1	i	?	?	8.2µM*	-10
COc1ccc(/C=N/NC(=O)C[n+]2ccccc2)c(OC)c1	?	i	-72%	1µM*	8
CCOc1ccc(CNC(=O)Cn2ccc3cc(S(=O)(=O)N4CCCCC4)ccc32)cc1	i	i	nt	nt	nt
CCOC(=O)[C@@H]1[C@H]2COc3cc(OC)ccc3[C@@H]2N2C(=O)N(c3ccccc3)C(=O)[C@@]12C	i	i	5%	26%	4
COc1ccc(S(=O)(=O)N(CC(=O)Nc2ccccc2C(=O)N2CCOCC2)c2ccc(F)cc2)cc1	16µM*	i	1%	10%	11
N#Cc1ccccc1OCCCN1CCC(C(O)(c2ccccc2)c2ccccc2)CC1	23µM*	?	nt	nt	?
Cc1noc(C)c1COc1ccc(C(=O)NNC(=O)c2ccccc2F)cc1	i	?	12µM*	10%	18
CCC(c1nnnn1Cc1ccccc1)N(Cc1ccco1)Cc1cc2cc(OC)ccc2[nH]c1=O (stereo not given)	i	?	14%	?	-54*
CC(I)CCC(C)[n+]1cccc(I)c1 (stereo not given)	?	i	nt	nt	nt
Cc1ccc(OCCCC(=O)Nc2nc3ccccc3[nH]2)cc1	?	?	2%	3%	19
COc1ccc(NC(=S)N2CCNC(=O)C2CC(=O)Nc2cccc(Cl)c2C)cc1 (stereo not given)	i	i	0%	5%	?
Cc1cc(NC(=O)Cc2ccccc2)ccc1NC(=O)c1cccs1	i	i	10%[1.84 µM]	-30%	?
CC(C)(C)C1CCc2c(sc(NC(=O)Cn3nnc(-c4cccc(C(F)(F)F)c4)n3)c2C#N)C1 (stereo not given)	?	i	nt	nt	nt
C(=N\Nc1ncnc2nc[nH]c12)/c1cccs1	i	i	-10%	5%	-74*
CN(C)c1c2ccccc2nc2c(F)c(F)c(F)c(F)c12	i	i	?	?	-96*
O=C(COc1ccccc1-c1ccccc1)NN=C1CCCC1	?	i	?	?	57
COc1cccc2c1OCC(CN1CCN(Cc3ccccc3F)C(CCO)C1)=C2 (stereo not given)	?	i	?	0.73µM*	-3
c1cc[n+](CCC[n+]2ccccc2)cc1	?	i	3%	0%	30
COc1ccc(-n2nc3c(c2NC(=O)COc2ccccc2OC)CS(=O)(=O)C3)cc1	i	i	nt	nt	-7
Cc1cc(C)c(S(=O)(=O)N2CCN(C(=O)CCn3nc(C)c(C)c3C)CC2)c(C)c1	?	i	0%	-2%	-84*
C=C(C)C1CC=C(C)CC1 (stereo not given)	nt	nt	0%	0%	nt
COc1ccc(OC)c(NC(=O)CCCOc2cc(=O)n(C)c3ccccc23)c1	i	i	nt	nt	nt
O=C(C=Cc1ccccc1)c1ccc([N+](=O)[O-])cc1	i	i	16µM*	160%	-27
SMILES	KB-V1 MDR tox	KB-3-1 tox	SW480 rerep	MCF10A rereplic	IL-1B inflam inh
COc1ccc(-c2cc(C(=O)N3CCN(C(c4ccccc4)c4ccccc4)CC3)no2)cc1	21µM*	?	1%	?	-5
O=C(CCc1ccccc1)NNC(=O)Nc1ccc(Cl)cc1	i	i	1%	-7%	-1
CC1CCN(Cc2c(C(=O)N/N=C/c3cc(Cl)ccc3O)nnn2-c2nonc2N)CC1	?	2.1µM*	5%	-18%	103
CCOC(=O)/C=C/C(=O)OCC(=O)Nc1ccc(OC)c(Cl)c1	i	i	3%	?	?
O=C(NC12CC3CC(CC(C3)C1)C2)c1ccc(N2CCNCC2)c([N+](=O)[O-])c1	23µM*	18µM*	?	10%	?
Cn1nc(C(=O)OCC(=O)Nc2ccccc2[N+](=O)[O-])c2ccccc2c1=O	i	i	24%	-6%	0
CC(C)c1ccc(NC(=O)C2CCC(CNC(=O)[C@@H]3Cc4ccccc4CN3)CC2)cc1 (stereo not given in full)	?	i	?	15µM*	44
CNC(=O)c1ccccc1NC(=O)C1CC(=O)N(C(C)C)C1 (stereo not given)	i	i	-3%	0%	-14
CCOC(=O)c1sc(NC(=O)CSc2ncn[nH]2)c(C#N)c1C	i	i	9.2µM*	2.9µM*	40
CC(O)CNCCCOc1ccc(Cl)cc1C(C)(C)C (stereo not given)	21µM*	?	-17%	11%	-66*
CCn1c(=O)c2ccccc2n(Cc2cccc([N+](=O)[O-])c2)c1=O	i	i	-2%	6%	-50*
CC1(C(=O)Nc2ccc3c(c2)OCCO3)CCN1C(=O)c1ccco1 (stereo not given)	i	i	nt	nt	31
COc1nc(OC)nc(N2CCC(C(=O)NCc3ccco3)CC2)n1	?	i	-4%	7%	1
CCOc1ccc(Br)cc1C(=O)N/N=C/c1cccc(C)n1	i	i	-1%	18µM*	12
COc1ccc(OC)c(C(=O)CN2C(=O)N(c3cc(C)cc(C)c3)S(=O)(=O)c3ccccc32)c1	i	i	nt	nt	nt
COc1ccc(NC(=O)COc2ccccc2C(N)=O)cc1S(=O)(=O)N1CCCCC1	i	i	nt	nt	28
Nc1cc(N2CCCC2)ccc1[N+](=O)[O-]	i	i	-2%	2%	-12
Cc1ccc(OCCN2CCC2(C)C(=O)Nc2ccc3c(c2)OCCO3)cc1 (stereo not given)	i	i	nt	nt	-110*
COc1cc(OC)c(OC)cc1/C=C/c1nc2ccccc2o1	i	i	nt	nt	nt
O=C1NC(=O)C(=Cc2ccccc2[N+](=O)[O-])S1	?	?	?	21µM*	?
O=S(=O)(NCc1cccs1)c1ccc(Br)cc1	i	i	-12%	10%	-14
CC1CCCCCCC1OC(=O)c1ccccc1C(=O)O (stereo not given)	i	i	-2%	-7%	1
Cc1ccc(-n2[nH]c(C)c(/C=N/c3ccccn3)c2=O)cc1	i	?	-2%	-8%	36
